Results filed as inconclusive are left out. Activity calls are given as the source filed them. The calls were made as follows: active = hit-call score of the fitted dose curve at least 0.9, where 1 is the maximum; inconclusive = response in the unintended direction; inactive = score below 0.9.
target: human Constitutive Androstane Receptor (CAR), NR1I3 (gene 9970) (UniProt Q14994); experiment: NVS_NR_hCAR_Antagonist: NovaScreen (NVS) Nuclear Receptor Binding Assay for human Constitutive Androstane Receptor Antagonism (CAR) (AID 2283344)
Method: NVS_NR_hCAR_Antagonist is a biochemical, single-readout assay that uses extracted gene-proteins in a cell-free assay. Measurements were taken 1 hour after chemical dosing in a 384-well plate.NVS_NR_hCAR_Antagonist is one of one assay component(s) measured or calculated from the NVS_NR_hCAR_Antagonist assay. It is designed to make measurements of fluorescent resonance energy transfer, a form of binding reporter, as detected with fluorescent resonance energy transfer signals by Time-Resolved Fluorescence Resonance Energy Transfer (TR-FRET) technology.Data from the assay component NVS_NR_hCAR_Antagonist was analyzed into 1 assay endpoint. This assay endpoint, NVS_NR_hCAR_Antagonist, was analyzed in the positive analysis fitting direction relative to DMSO as the negative control and baseline of activity. Using a type of binding reporter, loss-of-signal activity can be used to understand changes in the binding as they relate to the gene NR1I3. Furthermore, this assay endpoint can be referred to as a primary readout, because the performed assay has only produced 1 assay endpoint. To generalize the intended target to other relatable targets, this assay endpoint is annotated to the nuclear receptor intended target family, where the subfamily is non-steroidal.
Binding assays used specific radioligands (tritiated, iodinated) with non-radioactive competitive displacement ligands in agonist or antagonist protocols (as indicated) and various reference compounds and inhibitors to titrate specific binding to receptors and transporters. Most enzyme assays (CYPs, kinases, phosphatases, proteases, HDACs) used recombinant protein and specific substrates (fluorescence mostly, some colorimetric and radioactive) and inhibitors, followed by a biochemical separation of substrate and product. All assays for the biochemical HTS were initially run in duplicate at a single concentration (10 uM for CYP450 assays and 25 uM for all others). […] Each assay was run with positive and negative controls, and concurrent controls on every plate. The follow-up (secondary) screen tested active chemical-pairs in concentration series, as well as a few additional assays not tested in the primary screen, some selected negative inactives, and several cases re-run in the concentration series for confirmatory purposes.

human Constitutive Androstane Receptor (CAR), NR1I3 (gene 9970), sequence (Q14994 whole entry, looked up): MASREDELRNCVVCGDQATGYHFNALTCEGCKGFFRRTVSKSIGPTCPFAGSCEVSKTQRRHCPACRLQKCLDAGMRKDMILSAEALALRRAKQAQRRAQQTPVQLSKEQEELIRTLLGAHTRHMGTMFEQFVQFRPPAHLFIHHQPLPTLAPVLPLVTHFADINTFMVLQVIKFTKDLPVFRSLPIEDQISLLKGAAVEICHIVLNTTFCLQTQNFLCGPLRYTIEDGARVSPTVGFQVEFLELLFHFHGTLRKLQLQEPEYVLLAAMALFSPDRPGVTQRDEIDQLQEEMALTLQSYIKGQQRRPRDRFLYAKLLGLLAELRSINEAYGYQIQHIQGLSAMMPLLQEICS

**Q.** With `CSc1nnc(C(C)(C)C)c(=O)n1N` as the compound, how does the outcome read?
**A.** Its outcome is “inactive”.

**Q.** How did the outcome turn out when `CCOP(=S)(OCC)SCCSCC` was run?
**A.** The outcome was “inactive”.

**Q.** How did the AC50 turn out when `Cc1cc(C2CC2)nc(Nc2ccccc2)n1` was run?
**A.** The AC50 was 25 µM (active).

**Q.** Which outcome does the source give for `CON=C(C(=O)OC)c1ccccc1CON=C(C)c1cccc(C(F)(F)F)c1` here?
**A.** The outcome was “inactive”.

**Q.** Which outcome does the source give for `CCOP(=S)(OCC)Oc1cc(C)nc(C(C)C)n1` here?
**A.** Its outcome is “inactive”.

**Q.** How did the outcome turn out when `CNc1cnn(-c2cccc(C(F)(F)F)c2)c(=O)c1Cl` was run?
**A.** The outcome was “inactive”.

**Q.** Which outcome does the source give for `CCC(=O)Nc1ccc(Cl)c(Cl)c1` here?
**A.** Its outcome is “inactive”.

**Q.** With `CCC(=NOC/C=C/Cl)C1=C(O)CC(C2CCOCC2)CC1=O` (stereo not drawn) as the compound, how does the outcome read?
**A.** The outcome was “inactive”.

**Q.** For `COc1ccc(C(=CC(=O)N2CCOCC2)c2ccc(Cl)cc2)cc1OC`, which outcome is on record?
**A.** The outcome was “inactive”.

**Q.** How did the outcome turn out when `CCC(CC)Nc1c([N+](=O)[O-])cc(C)c(C)c1[N+](=O)[O-]` was run?
**A.** Its outcome is “inactive”.

**Q.** `CCc1cccc(CC)c1N(COC)C(=O)CCl` was tested. Which AC50 did it give?
**A.** The AC50 was 9.33 µM (active).

**Q.** For `C#CC(C)(C)NC(=O)c1cc(Cl)cc(Cl)c1`, which outcome is on record?
**A.** The outcome was “inactive”.

**Q.** For `CCc1cccc(C)c1N(C(=O)CCl)C(C)COC` (stereo not drawn), which AC50 is on record?
**A.** The AC50 was 12.9 µM (active).

**Q.** For `C#CCC1=C(C)C(OC(=O)C2C(C=C(C)C)C2(C)C)CC1=O` (stereo not drawn), which outcome is on record?
**A.** Its outcome is “inactive”.

**Q.** How did the outcome turn out when `COc1cccc(C(=O)NN(C(=O)c2cc(C)cc(C)c2)C(C)(C)C)c1C` was run?
**A.** Its outcome is “inactive”.

**Q.** `CC1(C(=O)Nc2ccc(O)c(Cl)c2Cl)CCCCC1` was tested. Which outcome did it give?
**A.** The outcome was “inactive”.

**Q.** With `CC[C@H](C)[C@H]1O[C@]2(C=C[C@@H]1C)C[C@@H]1C[C@@H](C/C=C(\C)[C@@H](O[C@H]3C[C@H](OC)[C@@H](O[C@H]4C[C@H](OC)[C@@H](NC)[C@H](C)O4)[C@H](C)O3)[C@@H](C)/C=C/C=C3\CO[C@@H]4[C@H](O)C(C)=C[C@@H](C(=O)O1)[C@]34O)O2` as the compound, how does the AC50 read?
**A.** Its AC50 is 31 µM (active).

**Q.** With `CNC(=O)Oc1cccc2c1OC(C)(C)O2` as the compound, how does the outcome read?
**A.** Its outcome is “inactive”.

**Q.** `N#CSCSC#N` was tested. Which outcome did it give?
**A.** The outcome was “inactive”.

**Q.** For `CCOP(=S)(OCC)Oc1ccc([N+](=O)[O-])cc1`, which outcome is on record?
**A.** The outcome was “inactive”.

**Q.** `CCOP(=O)(NC(C)C)Oc1ccc(SC)c(C)c1` (stereo not drawn) was tested. Which AC50 did it give?
**A.** The AC50 was 16.8 µM (active).

**Q.** Which outcome does the source give for `CCCCN(CC)c1c([N+](=O)[O-])cc(C(F)(F)F)cc1[N+](=O)[O-]` here?
**A.** The outcome was “inactive”.

**Q.** For `CC(C)N(C(=O)SCC(Cl)=C(Cl)Cl)C(C)C`, which outcome is on record?
**A.** Its outcome is “inactive”.

**Q.** With `CCCSP(=O)(OCC)SCCC` as the compound, how does the outcome read?
**A.** The outcome was “inactive”.

**Q.** For `CSC1=N[C@@](C)(c2ccccc2)C(=O)N1Nc1ccccc1`, which AC50 is on record?
**A.** Its AC50 is 3.63 µM (active).

**Q.** Which outcome does the source give for `O=[N+]([O-])c1cc(C(F)(F)F)c(Cl)c([N+](=O)[O-])c1Nc1ncc(C(F)(F)F)cc1Cl` here?
**A.** Its outcome is “inactive”.

**Q.** With `C=C(C)[C@H]1Cc2c(ccc3c2O[C@@H]2COc4cc(OC)c(OC)cc4[C@@H]2C3=O)O1` as the compound, how does the outcome read?
**A.** The outcome was “inactive”.

**Q.** `CC(COc1ccc(Oc2ccccc2)cc1)Oc1ccccn1` (stereo not drawn) was tested. Which outcome did it give?
**A.** The outcome was “inactive”.

**Q.** With `CCCOCC(=Nc1ccc(Cl)cc1C(F)(F)F)n1ccnc1` as the compound, how does the AC50 read?
**A.** The AC50 was 5.88 µM (active).

**Q.** How did the outcome turn out when `CNC(=O)ON=C(SC)C(=O)N(C)C` was run?
**A.** The outcome was “inactive”.

**Q.** With `CCOC(=O)CC(SP(=O)(OC)OC)C(=O)OCC` (stereo not drawn) as the compound, how does the outcome read?
**A.** Its outcome is “inactive”.

**Q.** How did the AC50 turn out when `CCCSP(=O)(OCC)Oc1ccc(Br)cc1Cl` (stereo not drawn) was run?
**A.** Its AC50 is 16 µM (active).

**Q.** With `CCCCSP(=O)(SCCCC)SCCCC` as the compound, how does the outcome read?
**A.** The outcome was “inactive”.
